ADAM10 inh – inhibitors of human ADAM10; O14672; recombinant ADAM10, EDANS/DABCYL FRET peptide cleavage, 3 h; inhibition, % at 7 µM; 370,000 compounds, 0.62% hits;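 active = inhibition above a per-campaign cutoff equal to the mean of compounds falling between control-based bounds plus 3 SD, cut at about 20% in these data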;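 note: 0% = DMSO wells while the 100% control is not disclosed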
Target sequence (O14672 214-748 limits assumed): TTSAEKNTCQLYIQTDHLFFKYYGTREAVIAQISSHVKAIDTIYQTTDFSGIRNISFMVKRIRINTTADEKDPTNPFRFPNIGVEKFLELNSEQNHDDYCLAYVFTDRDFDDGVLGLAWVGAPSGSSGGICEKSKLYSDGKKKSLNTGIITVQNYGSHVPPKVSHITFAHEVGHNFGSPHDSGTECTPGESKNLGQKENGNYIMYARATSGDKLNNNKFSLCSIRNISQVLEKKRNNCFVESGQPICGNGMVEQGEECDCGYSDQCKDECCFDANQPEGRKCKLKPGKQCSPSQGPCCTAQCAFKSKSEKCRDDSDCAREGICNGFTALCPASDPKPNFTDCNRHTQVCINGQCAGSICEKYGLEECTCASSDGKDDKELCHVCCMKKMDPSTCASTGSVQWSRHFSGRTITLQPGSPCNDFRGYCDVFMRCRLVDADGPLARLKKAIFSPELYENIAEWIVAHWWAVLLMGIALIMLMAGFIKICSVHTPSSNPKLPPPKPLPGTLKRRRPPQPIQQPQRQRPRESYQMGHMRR
MPTP inh – blocks calcium-induced mitochondrial swelling; 360,000 compounds, 1.4% hits; AID 602449; inhibition, % at 10 µM; isolated mouse mitochondria, Ca2+ swelling absorbance, 30 min;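 active = inhibition of 50% or more, scaled per plate between neutral and stimulator controls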;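 note: 0% = DMSO wells given calcium and 100% = 1 mM EGTA wells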
DSG3 Ab inh – inhibitors of pemphigus antibody binding to human desmoglein-3 | AID 588358 | binding (percent of control), % at 10 µM | 310,000 compounds, 0.48% hits | DSG3-coupled beads, scFv-anti-DSG3-GFP binding, flow cytometry; stronger effect = lower value;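 active = binding more than 3 SD below its plate's average and above zero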
KLK7 zymogen act – activates the human kallikrein-7 zymogen. 370,000 compounds, 0.9% hits. activation, % at 7 µM. purified proKLK7, EDANS-DABCYL substrate fluorescence; 100% is mature enzyme control, 0% vehicle. P49862;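 active = activation above the mean of all tested compounds plus 3 SD, computed per campaign excluding outliers beyond control limits, cut at about 13% in these data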
ADAM17 inh – ADAM17 inhibition, QFRET primary screen | P78536 | recombinant ADAM17, EDANS/DABCYL FRET peptide cleavage | inhibition, % at 6.95 µM | 370,000 compounds, 0.83% hits | AID 720648;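 active = inhibition above the mean of compounds lying between control limits plus 3 SD, set per campaign, cut at about 8.5% in these data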;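 note: 0% = DMSO-only wells as the low control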
rCAG binder – binds r(CAG) RNA repeats; r(CAG) RNA repeat, TO-PRO-1 dye displacement fluorescence; inhibition, % at 3 µM; 370,000 compounds, 1.3% hits;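 active = inhibition above the plate cutoff, the mean of all test compounds on that plate plus 3 SD, cut at about 35% in these data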;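 note: 0% = DMSO alone and 100% = 100 µM mitoxantrone as full dye displacement; higher means more dye released from RNA so lower well fluorescence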
ADAM10 confirm – confirmation of inhibitors of human ADAM10; AID 743208; inhibition, % at 6.95 µM; 2,100 compounds, 1% hits; shares compounds with ADAM10 inh; ADAM10 QFRET peptide cleavage, EDANS fluorescence;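 active = inhibition above about 20% chosen separately for each screening run, limit read from the data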;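 note: 0% = DMSO wells and 100% = marimastat wells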
ADAM17 ctr – ADAM17 inhibition, counter-screen for ADAM10 exosite hits. shares compounds with ADAM10 inh. ADAM17 QFRET peptide cleavage, EDANS fluorescence. inhibition, % at 6.95 µM. 2,100 compounds, 0.5% hits;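 active = mean triplicate inhibition above the solvent-only control wells' mean plus 3 SD, cut at about 12% in these data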;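 note: 0% = DMSO wells and 100% = marimastat wells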
* marks the source's active call; other numbers are inactive results. Hits are enriched below; roughly 4.7% of the tested compounds scored in any of these assays.

CCCc1cc(=O)oc2c3c(cc(OCC(=O)NCC4CCC(C(=O)O)CC4)c12)OC(C)(C)CC3 (stereo not given) was read as ADAM10 inh inactive, MPTP inh 0, DSG3 Ab inh 101, KLK7 zymogen act -2, ADAM17 inh -211 and rCAG binder 3.
COc1ccc(NC(=O)c2cc(C3CCCCN3S(=O)(=O)c3cn(C)cn3)on2)c(C)c1 (stereo not given) was read as ADAM10 inh -4, MPTP inh -1, KLK7 zymogen act 0, ADAM17 inh -5 and rCAG binder 2.
`CN1C(=O)/C(=C\c2ccccc2OCc2ccccc2)SC1=S` gave ADAM10 inh 2, MPTP inh 0, DSG3 Ab inh 89, KLK7 zymogen act 0, ADAM17 inh -2 and rCAG binder 3.
For Oc1c(C(c2ccc(Cl)cc2)N2CCCC2)cc(Cl)c2cccnc12 (stereo not given) the results were ADAM10 inh 14, MPTP inh 4, DSG3 Ab inh 98, KLK7 zymogen act 0, ADAM17 inh 8 and rCAG binder 5.
Screening OC(c1ccc(Cl)c(F)c1)c1ncc(-c2ccc(Cl)cc2)[nH]1 (stereo not given) returned ADAM10 inh 20*, MPTP inh 7, KLK7 zymogen act -1, ADAM17 inh 7, rCAG binder 4, ADAM10 confirm 3 and ADAM17 ctr 1.
`Cc1ccc(C(=O)c2ccccc2C(=O)OCC(=O)Nc2cccc([N+](=O)[O-])c2)cc1` gave ADAM10 inh 27*, MPTP inh 0, DSG3 Ab inh 120, KLK7 zymogen act 0, ADAM17 inh 7, rCAG binder 5, ADAM10 confirm 6 and ADAM17 ctr 1.
For C=CCNC(=S)N(C)[C@H]1C[C@H]2c3cc(-c4ccccc4C)ccc3CCN2C[C@H]1[C@H](C)O the results were ADAM10 inh -143, KLK7 zymogen act 6, ADAM17 inh -35 and rCAG binder 5.
`C=CCN(C(=O)Cn1c(C(=O)OC)cc2oc(C)cc21)c1ccccc1` gave ADAM10 inh 82*, MPTP inh 0, DSG3 Ab inh 90, KLK7 zymogen act 1, ADAM17 inh 0, rCAG binder -2, ADAM10 confirm 3 and ADAM17 ctr 1.
`C=CCO[C@H]1CN(C(=O)OC)[C@@H](c2ccccc2Br)C[C@H]1OCC=C` gave ADAM10 inh -10, KLK7 zymogen act 1, ADAM17 inh -6 and rCAG binder -4.
Screening CCc1nnc(NC(=O)CSc2ccc(-c3ccc(-n4cccn4)cc3)nn2)s1 returned ADAM10 inh 54*, MPTP inh -1, DSG3 Ab inh 77*, KLK7 zymogen act 0, ADAM17 inh -3, rCAG binder 2, ADAM10 confirm 0 and ADAM17 ctr 0.
Cc1ccc(C)c(S(=O)(=O)N2CCC(c3nc4c(nnn4Cc4ccc5c(c4)OCCO5)c(=O)[nH]3)CC2)c1 was read as ADAM10 inh 24*, MPTP inh 0, DSG3 Ab inh 113, KLK7 zymogen act 0, ADAM17 inh 5, rCAG binder 11, ADAM10 confirm 11 and ADAM17 ctr 3.
`CCC(=NNS(=O)(=O)c1ccc(C)cc1)c1ccc(OC)c(C)c1` gave ADAM10 inh 3, MPTP inh 1, DSG3 Ab inh 104, KLK7 zymogen act 0, ADAM17 inh 1 and rCAG binder 3.
Nc1[nH]c(C(=O)c2ccccc2)c(-c2ccccc2[N+](=O)[O-])c1C(=O)NCCc1c[nH]c2ccccc12 was read as ADAM10 inh 25*, KLK7 zymogen act 0, ADAM17 inh 12*, rCAG binder 15, ADAM10 confirm 3 and ADAM17 ctr 2.
Screening O=C(N/N=C/c1cccs1)C1CC(=O)N(c2ccccc2)C1 (stereo not given) returned ADAM10 inh 2, MPTP inh -1, DSG3 Ab inh 105, KLK7 zymogen act -1, ADAM17 inh -4 and rCAG binder 0.

Compound activity from PubChem BioAssay.
